From PubChem BioAssay (NCI)
This is part of a sample that, as a whole, favours compounds with a hit. Of some 79,000 tested, about 15% had one in any assay. Values without a mark were called inactive. Activity calls are given as the source filed them. No stated cut-off is given here; in the data, active means growth inhibition above about 70%; inactive means the rest.

Assays:
[1] = NCI Yeast Anticancer Drug Screen. Data for the rad52 strain (AID 147);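 further: 0% = growth of vehicle-treated control cultures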; details: S. cerevisiae rad52 mutant growth inhibition, active compounds read high
In short: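 Inhibition of yeast growth, referenced to vehicle controls, was the measured output for a strain with defective DNA damage repair.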

[2] = NCI Yeast Anticancer Drug Screen. Data for the wt1 strain (AID 149);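 further: 0% = growth of vehicle-treated wt1 cultures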; details: S. cerevisiae wt1 strain (SPY 50644) growth inhibition, active compounds read high
In short: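 Vehicle-normalised growth inhibition; strain wt1; compound exposure.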

[3] = NCI Yeast Anticancer Drug Screen. Data for the rad50EPP+ strain (AID 151);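 further: 0% = growth of vehicle-treated control cultures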; details: S. cerevisiae rad50 mutant strain, active compounds read high
In short: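 Genetically defined yeast (rad50EPP+, DNA damage repair alteration) is grown with compound, and inhibition of growth is expressed relative to vehicle-treated controls.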

[4] = NCI Yeast Anticancer Drug Screen. Data for the mgt1 strain (AID 153); details: S. cerevisiae mgt1 mutant growth inhibition, active compounds read high
In short: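 In the mgt1 strain, test compounds were added and growth inhibition was determined relative to vehicle-treated controls.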

[5] = NCI Yeast Anticancer Drug Screen. Data for the rad50 strain (AID 155);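 further: 0% = growth of vehicle-only cultures of the same strain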; details: S. cerevisiae rad50 strain growth inhibition, active compounds read high
In short: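 A DNA repair-deficient yeast mutant serves as the test organism; compound-induced growth inhibition is calculated against vehicle-treated cells.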

[6] = NCI Yeast Anticancer Drug Screen. Data for the mec2-1 strain (AID 157); details: S. cerevisiae mec2-1 strain, active compounds read high
In short: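 Each compound was tested on mec2-1 yeast, a strain altered in DNA damage repair or cell cycle control. Growth inhibition is reported relative to vehicle.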

[7] = NCI Yeast Anticancer Drug Screen. Data for the rad14 strain (AID 159);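 further: 0% = growth of vehicle-treated control cultures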; details: S. cerevisiae rad14 strain growth inhibition, active compounds read high
In short: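 Vehicle-treated cultures served as the baseline for growth inhibition of a DNA repair-mutant yeast strain exposed to each compound.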

[8] = NCI Yeast Anticancer Drug Screen. Data for the sgs1 mgt1 strain (AID 161);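 further: 0% = growth of cultures given vehicle only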; details: S. cerevisiae sgs1 mgt1 strain, active compounds read high
In short: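 Genetically altered yeast, compound exposure, growth inhibition relative to vehicle.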

[9] = NCI Yeast Anticancer Drug Screen. Data for the CLN2oe strain (AID 163);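 further: 0% = growth of vehicle-only control cultures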; details: S. cerevisiae CLN2oe strain, active compounds read high
In short: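 First, the altered yeast strain was treated with each compound; second, its growth was measured; finally, inhibition was derived by comparison with vehicle controls.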

[10] = NCI Yeast Anticancer Drug Screen. Data for the cln2 rad14 strain (AID 165);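 further: 0% = growth equal to vehicle treated cultures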; details: S. cerevisiae cln2 rad14 strain, active compounds read high
In short: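 Test compounds were added to cln2 rad14 yeast cultures; inhibition of growth was then determined by comparison with vehicle treatment.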

[11] = NCI Yeast Anticancer Drug Screen. Data for the bub3 strain (AID 167); details: S. cerevisiae bub3 mutant strain, active compounds read high
In short: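 Inhibition values come from growth of compound-treated mutant yeast normalised to vehicle-treated controls.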

[12] = NCI Yeast Anticancer Drug Screen. Data for the wt2 strain (AID 169);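 further: 0% = growth of vehicle-treated yeast cultures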; details: S. cerevisiae wt2 strain growth inhibition, active compounds read high
In short: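 The panel's yeast strains carry defined changes in DNA repair or cell cycle genes. Each strain is grown with compound, and growth loss is scored relative to vehicle.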

[13] = NCI Yeast Anticancer Drug Screen. Data for the mlh1 strain (AID 171);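 further: 0% = growth of vehicle-treated control cultures of the same strain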; details: S. cerevisiae mlh1 strain growth inhibition, active compounds read high
In short: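 Inhibition values reflect reduced yeast growth in the presence of compound, referenced to vehicle controls, using a strain chosen for its alteration in DNA repair or cell cycle control.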

[14] = NCI Yeast Anticancer Drug Screen. Data for the sgs1 strain (AID 173);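 further: 0% = growth of vehicle-only control cultures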; details: S. cerevisiae sgs1 mutant, active compounds read high
In short: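 Vehicle-treated cultures served as reference for growth inhibition of a yeast strain altered in DNA damage repair or cell cycle control after compound exposure.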

[15] = NCI Yeast Anticancer Drug Screen. Data for the rad18 strain (AID 177); details: S. cerevisiae rad18 mutant growth inhibition, active compounds read high
In short: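 Steps: expose repair-mutant yeast to compound; measure growth; express as inhibition relative to vehicle control.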

[16] = at 5.0 µM (retest, dose inferred, filed as 0.5)
[17] = at 50.0 µM (retest, dose inferred, filed as 5.0)

For `NC(=S)N1N=C2c3ccccc3CC[C@H]2[C@@H]1c1ccc(Cl)cc1`, the growth inhibition ([1]; at 1.2 µM) was 26%, the growth inhibition ([1]; at 3.7 µM) was 31% and the growth inhibition ([1]; at 11.0 µM) was 39%. The growth inhibition ([1]; at 33.0 µM) was 48%, the growth inhibition ([1]; at 100.0 µM) was 88% (active) and the growth inhibition ([2]; at 1.2 µM) was 11%. For the same molecule, the growth inhibition ([2]; at 3.7 µM) was 9%, the growth inhibition ([2]; at 11.0 µM) was 31% and the growth inhibition ([2]; at 33.0 µM) was 46%. The growth inhibition ([2]; at 100.0 µM) was 90% (active), the growth inhibition ([3]; at 1.2 µM) was -14% and the growth inhibition ([3]; at 3.7 µM) was -10%. The growth inhibition ([3]; at 11.0 µM) was -14%, the growth inhibition ([3]; at 33.0 µM) was 8% and the growth inhibition ([3]; at 100.0 µM) was 37%. It also gave a growth inhibition ([4]; at 1.2 µM) of 7%, a growth inhibition ([4]; at 3.7 µM) of -10% and a growth inhibition ([4]; at 11.0 µM) of 0%. For the same molecule, the growth inhibition ([4]; at 33.0 µM) was 29%, the growth inhibition ([4]; at 100.0 µM) was 85% (active) and the growth inhibition ([5]; at 1.2 µM) was -6%. The growth inhibition ([5]; at 3.7 µM) was -2%, the growth inhibition [5, 16] was -20% and the growth inhibition ([5]; at 11.0 µM) was 29%. For the same molecule, the growth inhibition ([5]; at 33.0 µM) was 36%, the growth inhibition [5, 17] was 78% (active) and the growth inhibition ([5]; at 50.0 µM) was 83% (active). The growth inhibition ([5]; at 100.0 µM) was 85% (active), the growth inhibition ([6]; at 1.2 µM) was -17% and the growth inhibition ([6]; at 3.7 µM) was 9%. For the same molecule, the growth inhibition [6, 16] was 7%, the growth inhibition ([6]; at 11.0 µM) was 23% and the growth inhibition ([6]; at 33.0 µM) was 58%. The growth inhibition [6, 17] was 90% (active), the growth inhibition ([6]; at 50.0 µM) was 85.8% (active) and the growth inhibition ([6]; at 100.0 µM) was 88% (active). The growth inhibition ([7]; at 1.2 µM) was -28%, the growth inhibition ([7]; at 3.7 µM) was -20% and the growth inhibition ([7]; at 11.0 µM) was -10%. For the same molecule, the growth inhibition ([7]; at 33.0 µM) was -3%, the growth inhibition ([7]; at 100.0 µM) was 82% (active) and the growth inhibition [8, 16] was -15%. For the same molecule, the growth inhibition [8, 17] was 79% (active), the growth inhibition ([8]; at 50.0 µM) was 84.8% (active) and the growth inhibition ([9]; at 1.2 µM) was -6%. The growth inhibition ([9]; at 3.7 µM) was -10%, the growth inhibition ([9]; at 11.0 µM) was 18% and the growth inhibition ([9]; at 33.0 µM) was 42%. For the same molecule, the growth inhibition ([9]; at 100.0 µM) was 86% (active), the growth inhibition [10, 16] was 12% and the growth inhibition [10, 17] was 91% (active). For the same molecule, the growth inhibition ([10]; at 50.0 µM) was 84.7% (active), the growth inhibition ([11]; at 1.2 µM) was -12% and the growth inhibition ([11]; at 3.7 µM) was 9%. The growth inhibition [11, 16] was 34%, the growth inhibition ([11]; at 11.0 µM) was 26% and the growth inhibition ([11]; at 33.0 µM) was 46%. For the same molecule, the growth inhibition [11, 17] was 93% (active), the growth inhibition ([11]; at 50.0 µM) was 83.2% (active) and the growth inhibition ([11]; at 100.0 µM) was 89% (active). It also gave a growth inhibition ([12]; at 1.2 µM) of 8%, a growth inhibition ([12]; at 3.7 µM) of 14% and a growth inhibition ([12]; at 11.0 µM) of 11%. For the same molecule, the growth inhibition ([12]; at 33.0 µM) was 35%, the growth inhibition ([12]; at 100.0 µM) was 89% (active) and the growth inhibition ([13]; at 1.2 µM) was 2%. For the same molecule, the growth inhibition ([13]; at 3.7 µM) was 2%, the growth inhibition ([13]; at 11.0 µM) was 28% and the growth inhibition ([13]; at 33.0 µM) was 51%. The growth inhibition ([13]; at 100.0 µM) was 89% (active), the growth inhibition ([14]; at 1.2 µM) was 22% and the growth inhibition ([14]; at 3.7 µM) was 33%. The growth inhibition ([14]; at 11.0 µM) was 46%, the growth inhibition ([14]; at 33.0 µM) was 67% and the growth inhibition ([14]; at 100.0 µM) was 91% (active). It also gave a growth inhibition ([15]; at 1.2 µM) of 1%, a growth inhibition ([15]; at 3.7 µM) of 8% and a growth inhibition ([15]; at 11.0 µM) of -9%. For the same molecule, the growth inhibition ([15]; at 33.0 µM) was 45% and the growth inhibition ([15]; at 100.0 µM) was 89% (active).
